For 15 molecules, growth results are on record in PubChem BioAssay (NCI).

Test systems include HCT-15 colon; HT29 colon; SNB-75 CNS; SNB-19 CNS; U251 CNS; PC-3 prostate; UACC-62 melanoma; LOX IMVI melanoma; SK-MEL-28 melanoma.
Holding throughout (assay): NCI-60 one-dose screen, 48 h (100 = growth as untreated, 0 = no growth, -100 = all killed)
What all share (conditions): 10 µM unless noted

The panel holds about 83,000 compounds, 20% with a hit somewhere; the sample as a whole holds those more often.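 A percent growth of 40 corresponds to 60% growth inhibition; 0 means no net growth; -100 means all cells died. Active threshold: below 10.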 A number with no mark means an inactive call. Active and inactive are the calls of the source.

`O=c1c(-c2ccc3c(c2)OCO3)coc2c(CO)c(O)ccc12`: the growth is 12.6% in the experiment with HCT-15 colon; 86.1% with HT29 colon; -5.16% (active) in the experiment with SNB-75 CNS; 13.5% in the experiment with SNB-19 CNS; -92.6% (active) with U251 CNS; -52.4% (active) in the experiment with PC-3 prostate. Further, the figures for the growth in the experiment with UACC-62 melanoma, with LOX IMVI melanoma and in the experiment on SK-MEL-28 melanoma were -53.1% (active), -43.6% (active) and 40.3%, respectively.
For `O=C(Nc1ccc(-n2ccc3c(NC(=O)c4ccccc4)ncnc32)cc1)Nc1cccc(Cl)c1Cl`, the growth in the experiment on HCT-15 colon was 9.38% (active); in the experiment on HT29 colon it was -40.2% (active); in the experiment on SNB-75 CNS, 3.19% (active); in the experiment on SNB-19 CNS, -3.36% (active); with U251 CNS it was -80% (active); in the experiment with PC-3 prostate it was -57.5% (active). The growth in the experiment with UACC-62 melanoma is 33.4%; with LOX IMVI melanoma it was -23.9% (active); with SK-MEL-28 melanoma it was -24.2% (active).
As to `CCc1c(C)c2cc(-n3c(-c4ccc(OC)cc4)csc3=N)c(O)c(C)c2oc1=O`, the growth was 9.38% (active) in the experiment with HCT-15 colon; 5.28% (active) with HT29 colon; -2.92% (active) with SNB-75 CNS; 21.7% in the experiment on SNB-19 CNS; 10.8% in the experiment with U251 CNS; 12.9% in the experiment with PC-3 prostate. Moreover, the growth in the experiment on UACC-62 melanoma was 2% (active); in the experiment on LOX IMVI melanoma, 5.9% (active); with SK-MEL-28 melanoma it was 28.6%.
Take `COc1cc2nc(C(=O)N3CCCCC3)cc(Nc3ccccc3)c2cc1OC`: the growth is 102% in the experiment on HCT-15 colon; 104% with HT29 colon; 97.5% with SNB-75 CNS; 104% in the experiment with SNB-19 CNS; 102% in the experiment with U251 CNS; 114% in the experiment on PC-3 prostate. Besides, the growth in the experiment on UACC-62 melanoma was 104%; with LOX IMVI melanoma, 94.9%; in the experiment with SK-MEL-28 melanoma, 110%.
As for `CCc1c2cc(Cl)ccc2n2cc(Cc3ccccc3)[nH]c(=O)c12`, the growth in the experiment on HCT-15 colon was 98.9%; with HT29 colon it was 110%; with SNB-75 CNS it was 96.9%; in the experiment with SNB-19 CNS it was 104%; with U251 CNS, 99.5%; in the experiment on PC-3 prostate, 97.4%. Also, the growth in the experiment with UACC-62 melanoma and in the experiment on LOX IMVI melanoma was 98.2% in each case.
`CC1(C)N=C(N)N=C(N)N1c1ccc(F)c(C(F)(F)F)c1`: the growth was 45.8% in the experiment with HCT-15 colon; 19.3% with HT29 colon; 59% in the experiment with SNB-75 CNS; 44% with SNB-19 CNS; 47.2% with U251 CNS; 34.3% in the experiment on PC-3 prostate. The growth with UACC-62 melanoma was 24.3%; in the experiment with LOX IMVI melanoma, 21.4%; in the experiment with SK-MEL-28 melanoma it was 97.8%.
`Cc1ccc(-c2nc3c(N=Nc4ccc(S(N)(=O)=O)cc4)c(N)nn3c(N)c2C#N)cc1`: the growth in the experiment on HCT-15 colon was 82.5%; in the experiment with HT29 colon it was 35.8%; with SNB-75 CNS, 49%; in the experiment with SNB-19 CNS, 58%; in the experiment on U251 CNS, 31.8%; with PC-3 prostate it was 32.4%. Also, the growth in the experiment on UACC-62 melanoma is 52.9%; with LOX IMVI melanoma, 22.5%; in the experiment with SK-MEL-28 melanoma, 52.8%.
`CCOC(=O)C(C)(CSSCC(C)(NC(=O)c1ccc2ccccc2c1)C(=O)OCC)NC(=O)c1ccc2ccccc2c1` (stereo not drawn): the growth with HCT-15 colon was 82.2%; in the experiment with HT29 colon it was 81.2%; in the experiment with SNB-75 CNS, 107%; with SNB-19 CNS it was 86%; with U251 CNS it was 94.8%; with PC-3 prostate, 108%. For the same molecule, the growth with UACC-62 melanoma was 96.1%; in the experiment with LOX IMVI melanoma it was 89%; in the experiment with SK-MEL-28 melanoma it was 132%.
As for `COc1cc(-c2nc3sc(C)cn3c2/C=C2\C(=O)Nc3ccccc32)c(Br)c(OC)c1OC`, the growth is 52.9% in the experiment on HCT-15 colon; 9.62% (active) with HT29 colon; 18.2% in the experiment with SNB-75 CNS; 40.4% in the experiment with SNB-19 CNS; 52.1% in the experiment with U251 CNS; 26.5% in the experiment with PC-3 prostate. Besides, the values for the growth in the experiment on LOX IMVI melanoma and with SK-MEL-28 melanoma were 41.3% and 69.5%, respectively.
`Cc1cn(-c2nc3c(c(NCc4ccccc4)n2)COCC3)c2cccc(C(N)=O)c12`: the growth with HCT-15 colon is 81.9% [0.5 µM]; with HT29 colon, 63.4% [0.5 µM]; in the experiment on SNB-75 CNS it was 107% [0.5 µM]; in the experiment with SNB-19 CNS, 97.4% [0.5 µM]; with U251 CNS it was 93.5% [0.5 µM]; with PC-3 prostate, 83.8% [0.5 µM]. Besides, the growth was 44.3% [0.5 µM] in the experiment on UACC-62 melanoma, 16.3% [0.5 µM] in the experiment with LOX IMVI melanoma and 96.5% [0.5 µM] with SK-MEL-28 melanoma.
Take `CCC(C)Nc1ccc(N)cc1` (stereo not drawn): the growth is 30.5% in the experiment on HCT-15 colon; 7.64% (active) in the experiment on HT29 colon; 29.8% with SNB-75 CNS; 30.6% with SNB-19 CNS; 10.3% in the experiment on U251 CNS; 6.03% (active) with PC-3 prostate. In addition, the growth in the experiment on UACC-62 melanoma is 30.3%; in the experiment with LOX IMVI melanoma, 5.41% (active); with SK-MEL-28 melanoma, 71.6%.
Take `CCC1S/C(=N\N=C(/C)c2cccs2)N(c2ccccc2)C1=O` (stereo not drawn): the growth was 99% with HCT-15 colon; 91% in the experiment with HT29 colon; 110% in the experiment on SNB-75 CNS; 114% in the experiment with SNB-19 CNS; 105% in the experiment on U251 CNS; 98.4% in the experiment with PC-3 prostate. Also, the growth in the experiment with UACC-62 melanoma is 117%; with LOX IMVI melanoma, 105%; with SK-MEL-28 melanoma, 118%.
With `O=C1COc2ccccc2C(=O)N1CCCCNc1ccccc1`, the growth in the experiment with HCT-15 colon is 90.6%; in the experiment with HT29 colon it was 81.8%; in the experiment with SNB-75 CNS it was 106%; in the experiment with SNB-19 CNS, 94.1%; with U251 CNS it was 85.7%; in the experiment with PC-3 prostate, 47.2%. Moreover, the results for the growth with UACC-62 melanoma, in the experiment with LOX IMVI melanoma and in the experiment on SK-MEL-28 melanoma were 95%, 101% and 103%, respectively.
For `CCC1S/C(=N\N=C(/C)c2ccco2)N(c2ccccc2)C1=O` (stereo not drawn), the growth in the experiment with HCT-15 colon was 118%; in the experiment with HT29 colon, 86.8%; in the experiment on SNB-75 CNS, 103%; with SNB-19 CNS, 104%; in the experiment on U251 CNS, 104%; in the experiment on PC-3 prostate, 76.6%. Moreover, the growth in the experiment on UACC-62 melanoma was 92%; in the experiment with LOX IMVI melanoma, 99.5%; with SK-MEL-28 melanoma, 108%.
Take `CCC1S/C(=N\N=C(/C)c2cc3ccccc3o2)N(c2ccccc2)C1=O` (stereo not drawn): the growth in the experiment on HCT-15 colon is 107%; with HT29 colon, 98%; in the experiment with SNB-75 CNS, 102%; in the experiment with SNB-19 CNS, 100%; with U251 CNS, 96.7%; with PC-3 prostate, 81.7%. Besides, the growth with UACC-62 melanoma was 79.5%; with LOX IMVI melanoma, 93.7%; in the experiment with SK-MEL-28 melanoma, 114%.
